Assay results published in PubChem BioAssay (NCATS).
Records with an inconclusive call do not appear. Where a call stands in place of a potency, no number is given. Values without a mark were called inactive. The source made the active and inactive calls. Calls follow the shape of the dose curve; as a rule, active = well fitted curve in the direction sought with a large enough effect; inconclusive = small, poorly fitted or top-dose-only effect, or another doubt; inactive = no such curve, though single readings can be large; an effect the other way counts as inactive or inconclusive.

Legend:
[1] = molecular target: Calcium and integrin-binding protein 1 (Homo sapiens) (UniProt Q99828); test: Primary qHTS for Identification of Calcium Integrin Binding Protein 1 (CIB1) Competitor (AID 1508620); conditions: CIB1-GST / FITC-alphaIIb peptide fluorescence polarization; series mostly up to 114 µM;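 also: GST tagged CIB1 binding a fluorescein labelled alphaIIb integrin peptide tracer; top concentration of the series differs between compounds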
In short: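 Fluorescence polarization competition: GST-tagged CIB1 (1 uM final) preincubated with compound 15 min at room temperature, then FITC-labelled alphaIIb peptide (100 nM final) added. After 15 min at room temperature, polarization read at Ex 480/Em 540.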

[2] = Primary qHTS for inhibitors of nuclear receptor binding SET domain protein 2 (NSD2) in an isogenic RCH-ACV NSD2 p.E1099K mutant (9B) (AID 1645876); conditions: RCH-ACV NSD2 E1099K (9B) viability, CellTiter-Glo, 72 h; series mostly up to 44.9 µM; also: nearly all actives have a fitted effect of over 70% in size; also: potency is read from the fitted curve at half-maximal effect
[3] = Primary qHTS for inhibitors of nuclear receptor binding SET domain protein 2 (NSD2) in an RCH-ACV wild type WT cells (2C) (AID 1645877); conditions: RCH-ACV (leukaemia line) NSD2 WT (2C) viability, CellTiter-Glo, 72 h; series mostly up to 44.9 µM; also: nearly all actives have a fitted effect of over 70% in size; also: potency is read from the fitted curve at half-maximal effect

Sequence of Calcium and integrin-binding protein 1 (Homo sapiens) (Q99828 whole entry, looked up): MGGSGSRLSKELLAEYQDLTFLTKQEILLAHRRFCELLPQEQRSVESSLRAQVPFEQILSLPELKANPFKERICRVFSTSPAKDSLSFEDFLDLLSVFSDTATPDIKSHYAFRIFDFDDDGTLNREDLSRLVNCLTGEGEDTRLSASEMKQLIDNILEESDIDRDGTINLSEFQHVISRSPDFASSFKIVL

| Compound | Potency [1] | Potency [2] | Potency [3] | activity change, negative = inhibition [1] | activity change, negative = viability loss [2] | activity change, negative = cell killing [3] |
| --- | --- | --- | --- | --- | --- | --- |
| COc1ccc(CC2C(=O)NC(C)C(=O)N(C)C3Cc4ccc(cc4)Oc4cc(ccc4OC4OC(CO)C(O)C(O)C4O)CC(C(=O)NC(C)C(=O)NC(C)C(=O)N2C)N(C)C3=O)cc1 (stereo not drawn) | inactive | 0.0138 µM (active) | 0.0097 µM (active) | – | – | – |
| CC(C)(O)C1CCC(C)(C2CCC3(C)C4CCC5C(C)(C(=O)OC6OC(CO)C(O)C(O)C6O)C(O)CC(O)C56CC46CCC23C)O1 (stereo not drawn) | inactive | inactive | inactive | – | – | – |
| C/C=C(\C)C(=O)O[C@H]1[C@@H](O[C@]2(COC(=O)CC(C)C)O[C@H](COC(=O)C(C)CC)[C@@H](OC(C)=O)[C@@H]2O)O[C@H](COC(C)=O)[C@@H](O)[C@@H]1O (stereo partly drawn) | inactive | inactive | inactive | – | – | – |
| C#CC[C@H](c1nc2cc(Cl)ccc2c(=O)n1Nc1ccccc1)N(CCCN)C(=O)c1cccc(Cl)c1F | inactive | 0.372 µM (active) | 0.332 µM (active) | – | – | – |
| COc1cc(C)c(C(=O)Oc2cc(C)c(C(=O)Oc3cc(C)c(C(=O)NC(C)C(=O)O)c(O)c3)c(O[C@@H]3O[C@H](CO)[C@@H](O)[C@H](O)[C@H]3OC(C)=O)c2)c(OC)c1 (stereo partly drawn) | inactive | inactive | inactive | – | – | – |
| CCCC(=O)O[C@@H]1[C@@H]2[C@@H](OC(C)=O)[C@]3(C)C(=O)[C@H]4[C@@H](OC(C)=O)C(C)(C)C[C@H]4[C@]3(C)C(=O)[C@@]2(OC(C)=O)C[C@@H]1C | inactive | inactive | inactive | – | – | – |
| C=CC1(C)CC(OC(=O)/C(C)=C\COC(C)=O)C(C(=C)C(=O)O)C(O)C1C(=C)CO (stereo not drawn) | inactive | inactive | inactive | – | – | – |
| COc1cc(O)cc(C)c1C(=O)O[C@H]1[C@@H](OC(C)=O)[C@H](n2ccc(=O)[nH]c2=O)O[C@@H]1CO | inactive | inactive | inactive | – | – | – |
| COC(=O)C1=COC(OC2OC(CO)C(O)C(O)C2O)C2C1C=CC2(O)CO (stereo not drawn) | inactive | inactive | inactive | – | – | – |
| C[C@@]1(O)[C@H](O)[C@@H](CO)O[C@H]1n1ccc(N)nc1=O | inactive | 20.5 µM (active) | 23 µM (active) | – | – | – |
| CC(C)c1cc(C(=O)N2CC[C@H](NC(=O)C3CC3)C2)n[nH]1 | inactive | inactive | inactive | – | – | – |
| CC1OC(OC2C(C)OC(OC3C(OC(=O)C45CCC(C)(C)CC4C4=CCC6C7(C)CCC(OC8OC(C(=O)O)C(O)C(O)C8OC8OC(CO)C(O)C(OC9OC(C)C(O)C(O)C9O)C8O)C(C)(CO)C7CCC6(C)C4(C)CC5)OC(CO)C(O)C3O)C(O)C2O)C(O)C(O)C1O (stereo not drawn) | – | – | – | -1.29% [at 12.4 µM] | 2.43% [at 9.23 µM] | 3.53% [at 9.23 µM] |
| C=CC(C)(O)C(O)CC1C(C)(O)C(O)C(O)C2C(C)(C)CCCC21C (stereo not drawn) | inactive | inactive | inactive | – | – | – |
| CC1(C)CCC2(C(=O)OC3OC(CO)C(O)C(O)C3O)CCC3(C)C(=CCC4C5(C)CCC(OC6OC(C(=O)O)C(OC7OC(CO)C(O)C(O)C7O)C(OC7OC(CO)C(O)C(O)C7O)C6O)C(C)(C)C5CCC43C)C2C1 (stereo not drawn) | inactive | – | – | – | -4.92% [at 9.23 µM] | -7.84% [at 9.23 µM] |
| CC1=C(C(=O)O)/C(=C\CO[C@@H]2O[C@H](CO)[C@@H](O)[C@H](O)[C@H]2O)C(OC(=O)/C=C/c2ccc(O)cc2)C1 (stereo partly drawn) | inactive | inactive | inactive | – | – | – |
| O=C(/C=C/c1ccc(O)cc1)N[C@@H](Cc1ccc(O)cc1)C(=O)O | inactive | inactive | inactive | – | – | – |
| COc1cc(C)c(C(=O)O[C@H]2[C@@H](OC(C)=O)[C@H](n3ccc(=O)[nH]c3=O)O[C@@H]2CO)c(OC)c1 | inactive | inactive | inactive | – | – | – |
| C=C[C@@]12COC(=O)C(=C)C1[C@@H](O)[C@H](C(=C)C(=O)OC)[C@@H](OC(=O)C(=C)CO)C2 (stereo partly drawn) | inactive | 8.93 µM (active) | 7.09 µM (active) | – | – | – |
| CC1(C)C2CC(OC3OC(COC4OCC(O)(CO)C4O)C(O)C(O)C3O)C1(C)CC2O (stereo not drawn) | inactive | inactive | inactive | – | – | – |
| Cc1cc2c(F)c(Oc3ncnn4cc(OCC(C)O)c(C)c34)ccc2[nH]1 (stereo not drawn) | inactive | 4.09 µM (active) | 7.28 µM (active) | – | – | – |
| CC(CO)C1CCC2(C)CC3C(CO)CC(O)C3C(C)(O)C/C=C/12 (stereo not drawn) | inactive | inactive | inactive | – | – | – |
| Cc1ccc(S(=O)(=O)c2ccc([N+](=O)[O-])o2)cc1 | inactive | 0.649 µM (active) | 0.163 µM (active) | – | – | – |
| CC(C)=CCC[C@](C)(O[C@@H]1O[C@H](CO)[C@@H](O)[C@H](O)[C@H]1O)[C@H]1CC[C@]2(C)[C@@H]1[C@H](O)CC1[C@@]3(C)CC[C@H](O)C(C)(C)C3[C@@H](O[C@@H]3O[C@H](CO)[C@@H](O)[C@H](O)[C@H]3O[C@@H]3OC[C@@H](O)[C@H](O)[C@H]3O)C[C@]12C (stereo partly drawn) | inactive | – | – | – | -22.1% [at 9.23 µM] | -29.2% [at 9.23 µM] |
| OCC(CO[C@@H]1O[C@H](CO)[C@@H](O)[C@H](O)[C@H]1O)c1ccc2c(c1)OCO2 (stereo partly drawn) | inactive | inactive | inactive | – | – | – |
| OCCc1ccc(O[C@@H]2O[C@H](CO)[C@@H](O)[C@H](O)[C@H]2O)cc1 | inactive | inactive | inactive | – | – | – |
| CC[C@H](C)[C@H](NC(=O)[C@H]([C@@H](C)CC)N(C)C(C)=O)C(=O)N[C@H](C(=O)N[C@@H](CC(C)C)C(=O)[C@@]1(C)CO1)[C@@H](C)O | inactive | 0.0129 µM (active) | 0.0073 µM (active) | – | – | – |
